Test results published in PubChem BioAssay (Tox21).
A number with no mark means an inactive call. Records with an inconclusive call do not appear. Entries that show only a call come without a potency. Active and inactive are the calls of the source. Unless noted, the call rests on the fitted dose curve; in most records, active means well fitted curve in the direction sought with a large enough effect in the repeat runs; inconclusive means weak or mixed curves; inactive means no such curve, though single readings can be large; an effect the other way counts as inactive or inconclusive.

What was measured:
[1] = qHTS assay to identify small molecule agonists of H2AX - cell viability counter screen (AID 1224847; calls by dose curve; further: nearly all actives have a fitted effect of over 30% in size; further: potency means the concentration at half of the fitted maximal effect)
Outline: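 Read-out: CellTiter-Glo luminescence, 30 min RT. Cells: wild-type CHO-K1, 1000/well, 10% FBS, plated overnight at 37C. Treatment: 15 concentrations, 3 hr, 37C, 0.76% DMSO.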

[2] = qHTS assay to identify small molecule antagonists of the estrogen related receptor (ERR) signaling pathway from Tox21 library (AID 1224848); further: nearly all actives have a fitted effect of over 50% in size; further: potency means the concentration at half of the fitted maximal effect
Outline: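 Cells: ERR line, 2,000/well; 6 h preincubation 37 C/5% CO2. Cpd in DMSO via pin tool; 18 h, 37 C. ONE-Glo, 30 min RT, luminescence.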

[3] = qHTS assay to identify small molecule agonists of the estrogen related receptor (ERR) signaling pathway from Tox21 library (AID 1224849; calls by dose curve; further: nearly all actives have a fitted effect of over 15% in size); conditions: ERR reporter cell line, ONE-Glo luciferase, 18 h; at 92.4 µM (top of the series) unless noted
Outline: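 ERR cells, 6 h pre-incubation 37 C/5% CO2; cpd in DMSO pinned; 18 h 37 C; ONE-Glo added, 30 min RT; luminescence read. Agonist mode, qHTS.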

[4] = qHTS RealTime-Glo MT Cell Viability Assay in HepG2 cells - 24 hour (AID 1224867); further: nearly all actives have a fitted effect of over 50% in size
Outline: (§1)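 HepG2 suspension premixed with RealTime-Glo reagents is plated at 600 cells per well and left 5 h at 37 C/5% CO2. Compounds in DMSO then go in, and bioluminescence reflecting viable cell number is recorded over 40 h.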

[5] = qHTS RealTime-Glo MT Cell Viability Assay in HEK293 cells - 32 hour (AID 1224868); further: top concentration of the series differs between compounds; nearly all actives have a fitted effect of over 50% in size
Outline: (§2)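 Reads taken at 0, 8, 16, 24, 32 and 40 h from the same wells. HEK293 cells (600/well) carried RealTime-Glo reagents from seeding, with compound added after a 5 h settle at 37 C.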

[6] = A CellTox Green Cytotoxicity Assay to monitor cytotoxicity in HEK293 cells - 0 hour (AID 1224869); further: nearly all actives have a fitted effect of over 50% in size
Outline: (§3)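 Nonlytic real-time cytotoxicity: HEK293 + CellTox Green reagent plated, 5 h preincubation, pintool compound addition (23 nL in DMSO), 37 C for 40 h, fluorescence measured at successive time points.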

[7] = qHTS RealTime-Glo MT Cell Viability Assay in HepG2 cells - 40 hour (AID 1224870); further: nearly all actives have a fitted effect of over 50% in size
Outline: (§4)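 HepG2 cells mixed with RealTime-Glo MT reagents (NanoLuc plus cell-permeant prosubstrate) were seeded at 600 cells/well, incubated 5 h at 37 C/5% CO2, then pinned with compounds in DMSO; nonlytic luminescence tracked viability during 40 h treatment.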

[8] = qHTS RealTime-Glo MT Cell Viability Assay in HEK293 cells - 16 hour (AID 1224872)
Outline: as §2

[9] = qHTS RealTime-Glo MT Cell Viability Assay in HepG2 cells - 8 hour (AID 1224873); further: nearly all actives have a fitted effect of over 55% in size
Outline: as §4

[10] = qHTS RealTime-Glo MT Cell Viability Assay in HEK293 cells - 40 hour (AID 1224874); conditions: RealTime-Glo luminescence; max response: stronger effect = lower value; further: nearly all actives have a fitted effect of over 50% in size
Outline: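 Cells were seeded together with NanoLuc luciferase and a prosubstrate that viable cells reduce to a luciferase substrate. After a 5 h incubation at 37 C/5% CO2, compounds were added and luminescence was measured repeatedly during 40 h of treatment.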

[11] = A CellTox Green Cytotoxicity Assay to monitor cytotoxicity in HEK293 cells - 24 hour (AID 1224875); further: nearly all actives have a fitted effect of over 45% in size
Outline: as §3

[12] = A CellTox Green Cytotoxicity Assay to monitor cytotoxicity in HepG2 cells - 16 hour (AID 1224876); further: nearly all actives have a fitted effect of over 45% in size
Outline: (§5)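 Read-out is fluorescence of a cyanine dye excluded from live cells that stains DNA of dead HepG2 cells, with signal proportional to cytotoxicity. Plates were read at 0, 8, 16, 24, 32 and 40 h after compound addition.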

[13] = qHTS RealTime-Glo MT Cell Viability Assay in HepG2 cells - 32 hour (AID 1224877); further: nearly all actives have a fitted effect of over 55% in size
Outline: as §1

[14] = A CellTox Green Cytotoxicity Assay to monitor cytotoxicity in HepG2 cells - 24 hour (AID 1224878); further: nearly all actives have a fitted effect of over 45% in size
Outline: as §5

[15] = A CellTox Green Cytotoxicity Assay to monitor cytotoxicity in HepG2 cells - 40 hour (AID 1224879); further: nearly all actives have a fitted effect of over 40% in size
Outline: as §5

[16] = qHTS assay to identify small molecule agonists of the hypoxia (HIF-1) signaling pathway - cell viability counter screen (AID 1224844; calls by dose curve; further: nearly all actives have a fitted effect of over 50% in size)
Outline: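 ME-180 HRE-bla cells, 2,000/well, 0.5% dialyzed FBS; 5 hr settle, 17 hr compound at 37C/5% CO2; CCF4-AM reporter read first, then CellTiter-Glo luminescence after 30 min RT.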

[17] = qHTS assay to identify small molecule agonists of the hypoxia (HIF-1) signaling pathway (AID 1224846; active means well fitted activation curve with a large enough effect in the signal ratio in the repeat runs, not every such curve was filed as active; the % refers to the signal ratio)
Outline: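 Cell line: CellSensor HRE-bla ME-180; 2,000 cells/well; 0.5% dialyzed FBS; 5 h preincubation; DMSO compound pin transfer; 17 h, 37C, 5% CO2; CCF4-AM added; bla FRET signal scored for activation.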

[18] = A CellTox Green Cytotoxicity Assay to monitor cytotoxicity in HEK293 cells - 40 hour (AID 1224871); further: nearly all actives have a fitted effect of over 45% in size
Outline: as §3

[19] = qHTS assay to identify small molecule agonists of H2AX (AID 1224845; active means well fitted activation curve with a large enough effect in the signal ratio in the repeat runs, not every such curve was filed as active; the % refers to the signal ratio)
Outline: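 Wild-type CHO-K1 cells plated overnight, then exposed 3 hr at 37C to compounds at 15 concentrations (0.76% DMSO). Lysed, then HTRF anti-pH2AX(S139)-cryptate/anti-H2AX-d2 detection after 24 hr at room temperature; emissions 665 and 620 nm.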

CCN(Cc1cccc(S(=O)(=O)O)c1)c1ccc(C(=C2C=CC(=[N+](CC)Cc3cccc(S(=O)(=O)O)c3)C=C2)c2ccc(O)cc2S(=O)(=O)[O-])cc1
Potency [1]: 19.4 µM (active)
Potency [2]: 16.6 µM (active)
activity change, positive = activation [3]: -59.2% [at 42.5 µM]
Potency [4]: inactive
Potency [5]: inactive
Potency [6]: inactive
Potency [7]: inactive
Potency [8]: inactive
Potency [9]: inactive
max response [10]: 8.88%
Potency [11]: inactive
Potency [12]: inactive
Potency [13]: inactive
Potency [14]: inactive
Potency [15]: inactive

CCCOC(=O)c1c(Cl)c(Cl)c(Cl)c(Cl)c1C(=O)OCCC
Potency [16]: inactive
outcome [17]: inactive
Potency [1]: inactive
Potency [2]: inactive
activity change, positive = activation [3]: 6.22%
Potency [4]: inactive
Potency [5]: inactive
Potency [6]: inactive
Potency [7]: inactive
Potency [8]: inactive
Potency [9]: inactive
max response [10]: 3.32%
Potency [11]: inactive
Potency [12]: inactive
Potency [13]: inactive
Potency [15]: inactive

CC(C)COC(=O)COc1cc(Cl)c(Cl)cc1Cl
Potency [16]: inactive
outcome [17]: inactive
Potency [1]: inactive
Potency [2]: inactive
activity change, positive = activation [3]: -0.133%
Potency [4]: inactive
Potency [5]: inactive
Potency [6]: inactive
Potency [7]: inactive
Potency [18]: inactive
Potency [8]: inactive
Potency [9]: inactive
max response [10]: -15.9%
Potency [11]: inactive
Potency [13]: inactive
Potency [14]: inactive
Potency [15]: inactive

CCN(CC)c1cccc(O)c1
Potency [16]: inactive
outcome [17]: inactive
Potency [1]: inactive
Potency [2]: inactive
activity change, positive = activation [3]: 2.77%
Potency [4]: inactive
Potency [5]: inactive
Potency [6]: inactive
Potency [7]: inactive
Potency [18]: inactive
Potency [8]: inactive
Potency [9]: inactive
max response [10]: 7.38%
Potency [12]: inactive
Potency [13]: inactive
Potency [14]: inactive

CC(=O)OC(C)C[N+](C)(C)C (centres undefined)
Potency [16]: inactive
Potency [1]: inactive
Potency [2]: inactive
activity change, positive = activation [3]: 7.44% [at 42.5 µM]
Potency [4]: inactive
Potency [5]: inactive
Potency [7]: inactive
Potency [8]: inactive
Potency [9]: inactive
max response [10]: -1.13%
Potency [11]: inactive
Potency [12]: inactive
Potency [13]: inactive
Potency [14]: inactive

O=C(C(=O)c1ccco1)c1ccco1
Potency [16]: inactive
outcome [17]: inactive
Potency [1]: inactive
Potency [4]: inactive
Potency [6]: inactive
Potency [7]: inactive
Potency [18]: inactive
Potency [9]: inactive
Potency [12]: inactive
Potency [13]: inactive
Potency [14]: inactive
Potency [15]: inactive

Nc1cccc2c(N)cccc12
outcome [17]: inactive
Potency [1]: inactive
Potency [6]: inactive
Potency [18]: inactive
Potency [12]: inactive
Potency [13]: inactive
Potency [14]: inactive

CC[C@H]1OC(=O)[C@H](C)[C@@H](O[C@H]2C[C@@](C)(OC)[C@@H](O)[C@H](C)O2)[C@H](C)[C@@H](O[C@@H]2O[C@H](C)C[C@H](N(C)C)[C@H]2O)[C@](C)(O)C[C@@H](C)CN(C)[C@H](C)[C@@H](O)[C@]1(C)O
Potency [16]: inactive
Potency [19]: inactive
outcome [17]: inactive
Potency [1]: inactive
Potency [4]: inactive
Potency [6]: inactive
Potency [7]: inactive
Potency [18]: inactive
Potency [8]: inactive
Potency [9]: inactive
Potency [11]: inactive
Potency [12]: inactive
Potency [13]: inactive
Potency [15]: inactive

CC(=O)OCC(C)C
Potency [16]: inactive
outcome [17]: inactive
Potency [1]: inactive
Potency [4]: inactive
Potency [5]: inactive
Potency [6]: inactive
Potency [7]: inactive
Potency [18]: inactive
Potency [8]: inactive
Potency [9]: inactive
max response [10]: 1.5%
Potency [11]: inactive
Potency [12]: inactive
Potency [13]: inactive
Potency [15]: inactive

COc1ccc(CCN(C)CCCN2CCc3cc(OC)c(OC)cc3CC2=O)cc1OC
Potency [16]: inactive
Potency [19]: inactive
Potency [1]: inactive
Potency [4]: inactive
Potency [5]: inactive
Potency [18]: inactive
Potency [8]: inactive
Potency [9]: inactive
max response [10]: 9.42%
Potency [12]: inactive
Potency [13]: inactive
Potency [14]: inactive

c1ccc(CNc2ncnc3c2ncn3C2CCCCO2)cc1 (centres undefined)
Potency [16]: inactive
Potency [1]: inactive
Potency [4]: inactive
Potency [6]: inactive
Potency [7]: inactive
Potency [18]: inactive
Potency [9]: inactive
Potency [11]: inactive
Potency [12]: inactive
Potency [13]: inactive
Potency [14]: inactive
Potency [15]: inactive

O=c1[nH]c2cc(C(F)(F)F)c(N3CCOCC3)cc2n(CP(=O)(O)O)c1=O
Potency [16]: inactive
Potency [19]: inactive
Potency [1]: inactive
Potency [4]: inactive
Potency [5]: inactive
Potency [6]: inactive
Potency [7]: inactive
Potency [8]: inactive
Potency [9]: inactive
max response [10]: 8.28%
Potency [12]: inactive
Potency [13]: inactive
Potency [14]: inactive
Potency [15]: inactive
